Source: PubChem BioAssay (EPA / NIEHS)
Calls of active or inactive are those of the source. The calls were made as follows: active = hit-call score of the fitted dose curve at least 0.9, where 1 is the maximum; inactive = score below 0.9.

Assay: CCTE_Padilla_ZF_Score.Spine: CCTE's 144 Hour Post-fertilization zebrafish Assay Score for Spine Malformation, Padilla Lab (AID 2284407)
Experimental: CCTE_Padilla_ZF_Phenotype_Score is a whole embryo, multiplexed assay using zebrafish ova exposed for 144 hours post fertilization on a 96-well plate.CCTE_Padilla_ZF_Score.Spine is one of one assay component(s) measured or calculated from the CCTE_Padilla_ZF_Phenotype_Score assay. It is designed to make measurements of zebrafish development as detected with brightfield microscopy of developing zebrafish embryos.Data from the assay component CCTE_Padilla_ZF_Score.Spine was analyzed into 1 assay endpoints. This assay endpoint, CCTE_Padilla_ZF_Score.Spine, was analyzed in the positive analysis fitting direction relative to DMSO as the negative control and baseline of activity. Using a type of viability reporter, gain-of-signal activity can be used to understand changes in developmentals as they relate to the whole embryo. To generalize the intended target to other relatable targets, this assay endpoint is annotated to the zebrafish development intended target family, where the subfamily is body axis morphogenesis.
Zebrafish husbandry: Wild type adult zebrafish (Danio rerio; undefined outbred stock obtained from Aquatic Research Organisms, Hampton, NH, 03842) were housed in an AAALAC-approved animal facility at 28C with a 14:10 h light: dark cycle (lights on at 08:30 h). Adult fish (2-3 females per male; density = 15-20 adults per tank) were kept in one of several 9-liter (L) flow-through colony tanks (Aquaneering Inc., San Diego, CA). All adults in a colony tank were placed in a 2 L (static) breeding tank (Aquatic Habitats, Apopka, FL) one hour prior to light onset. Typically, adults from two to three colony tanks were mated on the same day. Two hours after light onset the adults were returned to the colony tank. All embryos were gathered from each breeder tank, pooled, and placed in a 28C water bath for 2 h, followed by two washes with 0.06% bleach (v/v) in 10% Hanks' Balanced Salt Solution (13.7 mM NaCl 0.54 mM KCl, 25 uM Na2HPO4, 130 uM CaCl2 100 um MgSO4 and 420 um NaHCO3,), hereafter referred to as Hanks' solution, for 5 min in order to remove any residual bacteria or fungi. Immediately following washing, the embryos were examined, and healthy embryos were separated from dead or unfertilized eggs and moved into fresh Hanks'. Chemical exposures: Zebrafish embryos were exposed in 96-well plates. Between 6- and 8-hours post fertilization (hpf), healthy embryos (with chorions) were transferred, one embryo per well, into 96 well (0.5 mL) microtiter plates (Cell Culture-Treated, Flat-Bottom Microplate 96 well [Corning Costar, Kennebunk, ME; Cat 09-761-145]) filled with 200 uL of Hanks' solution. A random number generator was used to assign the order in which the rows of embryos were plated in 96 well plates each week. After plating, the embryos were dosed with 0.8 uL of the chemical dosing solution then immediately sealed with AlumaSeal II (Excel Scientific Inc, Victorville, CA) to prevent volatilization of the chemicals, and then placed in a leakproof secondary container. These containers were placed in an incubator maintained on a 14:10 h light: dark cycle at 26C for rearing. On 5 dpf, live larvae were gently moved out of the plate with test chemicals and into a new 96 well mesh plate (Millipore Corp., Bedford, MA) with just the Hanks' solution. Once within the mesh well plate, the animals were rinsed with 400 uL of fresh Hanks' three times, and then the plates were covered with a non-adhesive material (Microseal A, BioRad, Hercules, CA), plate lid added, and then plate sides wrapped in Parafilm (PM992, Bermis Company, Neenah, WI), and returned to the incubator. […]

Compound | outcome | AC50
CN(C(=O)C(F)(F)C(F)(F)C(F)(F)F)[Si](C)(C)C | inactive | 
NCC(F)(F)C(F)(F)C(F)(F)C(F)(F)C(F)(F)C(F)(F)F | inactive | 
OCCCC(F)(F)C(F)(F)C(F)(F)C(F)(F)C(F)(F)C(F)(F)C(F)(F)C(F)(F)F | inactive | 
O=S(=O)(Cl)C(F)(F)C(F)(F)C(F)(F)C(F)(F)C(F)(F)C(F)(F)C(F)(F)C(F)(F)F |  | 88.8 µM (active)
OC(O)C(F)(F)C(F)(F)F | inactive | 
O=S(=O)(OCC(F)(F)F)C(F)(F)C(F)(F)C(F)(F)C(F)(F)F | inactive | 
OCC(F)(F)C(F)(F)C(F)(F)C(F)(F)C(F)(F)C(F)(F)CO | inactive | 
O=C(F)C1(F)C(F)(F)C(F)(F)C(F)(F)C(F)(F)C1(F)F | inactive | 
O=S(=O)(O)CCC(F)(F)C(F)(F)C(F)(F)C(F)(F)F | inactive | 
C=C(C)C(=O)OCC(F)(F)C(F)(F)C(F)(F)C(F)F | inactive | 
O=C(O)C(F)(F)C(F)(F)C(F)(F)OC(F)(F)F | inactive | 
NC(=O)C(F)(F)C(F)(F)C(F)(F)C(F)(F)C(F)(F)C(F)(F)C(F)(F)F | inactive | 
O=C(O)C(F)(F)OC(F)(F)C(F)(F)OC(F)(F)C(F)(F)OC(F)(F)F | inactive | 
NC(=O)C(F)(F)C(F)(F)C(F)(F)C(F)F | inactive | 
OCC(O)CC(F)(F)C(F)(F)C(F)(F)C(F)(F)C(F)(F)C(F)(F)C(F)(F)C(F)(F)F (stereo not given) | inactive | 
C=CC(=O)OCCC(F)(F)C(F)(F)C(F)(F)C(F)(F)F | inactive | 
OCC(O)CC(F)(F)C(F)(F)C(F)(F)C(F)(F)F (stereo not given) | inactive | 
C=CC(=O)OCC(F)(F)C(F)(F)C(F)(F)COC(=O)C=C | inactive | 
C=CC(=O)OCC(F)(F)C(F)(F)C(F)(F)C(F)(F)C(F)(F)C(F)(F)C(F)(F)C(F)F | inactive | 
O=C(O)C(F)(F)C(F)(F)C(F)(F)C(F)(F)C(F)(F)C(F)(F)C(F)F | inactive | 

Compound | outcome | AC50
O=C(O)C(F)(F)C(F)(F)C(F)(F)OC(F)(C(F)(F)F)C(F)(F)F | inactive | 
OCC(F)(F)C(F)(F)C(F)(F)C(F)(F)C(F)(F)C(F)(F)C(F)(F)C(F)(F)CO | inactive | 
O=C(Cl)C(F)(F)C(F)(F)C(F)(F)C(F)(F)C(F)(F)C(F)(F)C(F)(F)F | inactive | 
NC(=O)C(F)(F)C(F)(F)C(F)(F)C(F)(F)C(N)=O | inactive | 
NCC(F)(F)C(F)(F)C(F)(F)C(F)(F)C(F)(F)C(F)(F)C(F)(F)C(F)(F)F | inactive | 
COC(F)(C(F)F)C(F)(F)F (stereo not given) | inactive | 
FC(F)(F)C(F)(F)C(F)(F)C(F)(F)C(F)(F)C(F)(F)C(F)(F)CCI | inactive | 
OCCCCC(F)(F)C(F)(F)C(F)(F)C(F)(F)F | inactive | 
OCC(F)(F)C(F)(F)C(F)(F)CO | inactive | 
CCOC(=O)CC(=O)C(F)(F)C(F)(F)F | inactive | 
O=S(=O)(O)CCC(F)(F)C(F)(F)C(F)(F)C(F)(F)C(F)(F)C(F)(F)C(F)(F)C(F)(F)F | inactive | 
CO[Si](C)(CCC(F)(F)C(F)(F)C(F)(F)C(F)(F)C(F)(F)C(F)(F)F)OC | inactive | 
NS(=O)(=O)C(F)(F)C(F)(F)C(F)(F)C(F)(F)C(F)(F)C(F)(F)F | inactive | 
CCN(CCO)S(=O)(=O)C(F)(F)C(F)(F)C(F)(F)C(F)(F)C(F)(F)C(F)(F)C(F)(F)C(F)(F)F | inactive | 
FC(F)(F)C(F)(F)C(F)(F)CC1CO1 (stereo not given) | inactive | 
CNS(=O)(=O)C(F)(F)C(F)(F)C(F)(F)C(F)(F)C(F)(F)C(F)(F)C(F)(F)C(F)(F)F | inactive | 
C[Si](Cl)(Cl)CCC(F)(F)C(F)(F)C(F)(F)C(F)(F)C(F)(F)C(F)(F)F | inactive | 
NC(=O)C(F)(F)C(F)(F)C(F)(F)F | inactive | 
O=C(O)C(F)(F)C(F)(F)C(F)(F)C(=O)O | inactive | 
NC(O)(C(F)(F)F)C(F)(F)F | inactive | 
